Data published in the supplement of paper PMC11732987, “Enantioselective OTUD7B fragment discovery through chemoproteomics screening and high-throughput optimisation” (Communications Chemistry, 2025).

Columns and labels:
Assay in all cases: log2 ratio of Biotin-Ahx-Ub-VS probe labelling (fragment/DMSO); higher = less target engagement (more negative = stronger competition), active = hit call of the paper (q ≤ 0.05, log2 ratio ≤ -1)
Settings in all cases: compound concentration: 200 uM; treatment time: 3 h
USP34 = USP34 (UniProt Q70CQ2)
USP34, sequence (Q70CQ2 whole entry, the tested form may be a part): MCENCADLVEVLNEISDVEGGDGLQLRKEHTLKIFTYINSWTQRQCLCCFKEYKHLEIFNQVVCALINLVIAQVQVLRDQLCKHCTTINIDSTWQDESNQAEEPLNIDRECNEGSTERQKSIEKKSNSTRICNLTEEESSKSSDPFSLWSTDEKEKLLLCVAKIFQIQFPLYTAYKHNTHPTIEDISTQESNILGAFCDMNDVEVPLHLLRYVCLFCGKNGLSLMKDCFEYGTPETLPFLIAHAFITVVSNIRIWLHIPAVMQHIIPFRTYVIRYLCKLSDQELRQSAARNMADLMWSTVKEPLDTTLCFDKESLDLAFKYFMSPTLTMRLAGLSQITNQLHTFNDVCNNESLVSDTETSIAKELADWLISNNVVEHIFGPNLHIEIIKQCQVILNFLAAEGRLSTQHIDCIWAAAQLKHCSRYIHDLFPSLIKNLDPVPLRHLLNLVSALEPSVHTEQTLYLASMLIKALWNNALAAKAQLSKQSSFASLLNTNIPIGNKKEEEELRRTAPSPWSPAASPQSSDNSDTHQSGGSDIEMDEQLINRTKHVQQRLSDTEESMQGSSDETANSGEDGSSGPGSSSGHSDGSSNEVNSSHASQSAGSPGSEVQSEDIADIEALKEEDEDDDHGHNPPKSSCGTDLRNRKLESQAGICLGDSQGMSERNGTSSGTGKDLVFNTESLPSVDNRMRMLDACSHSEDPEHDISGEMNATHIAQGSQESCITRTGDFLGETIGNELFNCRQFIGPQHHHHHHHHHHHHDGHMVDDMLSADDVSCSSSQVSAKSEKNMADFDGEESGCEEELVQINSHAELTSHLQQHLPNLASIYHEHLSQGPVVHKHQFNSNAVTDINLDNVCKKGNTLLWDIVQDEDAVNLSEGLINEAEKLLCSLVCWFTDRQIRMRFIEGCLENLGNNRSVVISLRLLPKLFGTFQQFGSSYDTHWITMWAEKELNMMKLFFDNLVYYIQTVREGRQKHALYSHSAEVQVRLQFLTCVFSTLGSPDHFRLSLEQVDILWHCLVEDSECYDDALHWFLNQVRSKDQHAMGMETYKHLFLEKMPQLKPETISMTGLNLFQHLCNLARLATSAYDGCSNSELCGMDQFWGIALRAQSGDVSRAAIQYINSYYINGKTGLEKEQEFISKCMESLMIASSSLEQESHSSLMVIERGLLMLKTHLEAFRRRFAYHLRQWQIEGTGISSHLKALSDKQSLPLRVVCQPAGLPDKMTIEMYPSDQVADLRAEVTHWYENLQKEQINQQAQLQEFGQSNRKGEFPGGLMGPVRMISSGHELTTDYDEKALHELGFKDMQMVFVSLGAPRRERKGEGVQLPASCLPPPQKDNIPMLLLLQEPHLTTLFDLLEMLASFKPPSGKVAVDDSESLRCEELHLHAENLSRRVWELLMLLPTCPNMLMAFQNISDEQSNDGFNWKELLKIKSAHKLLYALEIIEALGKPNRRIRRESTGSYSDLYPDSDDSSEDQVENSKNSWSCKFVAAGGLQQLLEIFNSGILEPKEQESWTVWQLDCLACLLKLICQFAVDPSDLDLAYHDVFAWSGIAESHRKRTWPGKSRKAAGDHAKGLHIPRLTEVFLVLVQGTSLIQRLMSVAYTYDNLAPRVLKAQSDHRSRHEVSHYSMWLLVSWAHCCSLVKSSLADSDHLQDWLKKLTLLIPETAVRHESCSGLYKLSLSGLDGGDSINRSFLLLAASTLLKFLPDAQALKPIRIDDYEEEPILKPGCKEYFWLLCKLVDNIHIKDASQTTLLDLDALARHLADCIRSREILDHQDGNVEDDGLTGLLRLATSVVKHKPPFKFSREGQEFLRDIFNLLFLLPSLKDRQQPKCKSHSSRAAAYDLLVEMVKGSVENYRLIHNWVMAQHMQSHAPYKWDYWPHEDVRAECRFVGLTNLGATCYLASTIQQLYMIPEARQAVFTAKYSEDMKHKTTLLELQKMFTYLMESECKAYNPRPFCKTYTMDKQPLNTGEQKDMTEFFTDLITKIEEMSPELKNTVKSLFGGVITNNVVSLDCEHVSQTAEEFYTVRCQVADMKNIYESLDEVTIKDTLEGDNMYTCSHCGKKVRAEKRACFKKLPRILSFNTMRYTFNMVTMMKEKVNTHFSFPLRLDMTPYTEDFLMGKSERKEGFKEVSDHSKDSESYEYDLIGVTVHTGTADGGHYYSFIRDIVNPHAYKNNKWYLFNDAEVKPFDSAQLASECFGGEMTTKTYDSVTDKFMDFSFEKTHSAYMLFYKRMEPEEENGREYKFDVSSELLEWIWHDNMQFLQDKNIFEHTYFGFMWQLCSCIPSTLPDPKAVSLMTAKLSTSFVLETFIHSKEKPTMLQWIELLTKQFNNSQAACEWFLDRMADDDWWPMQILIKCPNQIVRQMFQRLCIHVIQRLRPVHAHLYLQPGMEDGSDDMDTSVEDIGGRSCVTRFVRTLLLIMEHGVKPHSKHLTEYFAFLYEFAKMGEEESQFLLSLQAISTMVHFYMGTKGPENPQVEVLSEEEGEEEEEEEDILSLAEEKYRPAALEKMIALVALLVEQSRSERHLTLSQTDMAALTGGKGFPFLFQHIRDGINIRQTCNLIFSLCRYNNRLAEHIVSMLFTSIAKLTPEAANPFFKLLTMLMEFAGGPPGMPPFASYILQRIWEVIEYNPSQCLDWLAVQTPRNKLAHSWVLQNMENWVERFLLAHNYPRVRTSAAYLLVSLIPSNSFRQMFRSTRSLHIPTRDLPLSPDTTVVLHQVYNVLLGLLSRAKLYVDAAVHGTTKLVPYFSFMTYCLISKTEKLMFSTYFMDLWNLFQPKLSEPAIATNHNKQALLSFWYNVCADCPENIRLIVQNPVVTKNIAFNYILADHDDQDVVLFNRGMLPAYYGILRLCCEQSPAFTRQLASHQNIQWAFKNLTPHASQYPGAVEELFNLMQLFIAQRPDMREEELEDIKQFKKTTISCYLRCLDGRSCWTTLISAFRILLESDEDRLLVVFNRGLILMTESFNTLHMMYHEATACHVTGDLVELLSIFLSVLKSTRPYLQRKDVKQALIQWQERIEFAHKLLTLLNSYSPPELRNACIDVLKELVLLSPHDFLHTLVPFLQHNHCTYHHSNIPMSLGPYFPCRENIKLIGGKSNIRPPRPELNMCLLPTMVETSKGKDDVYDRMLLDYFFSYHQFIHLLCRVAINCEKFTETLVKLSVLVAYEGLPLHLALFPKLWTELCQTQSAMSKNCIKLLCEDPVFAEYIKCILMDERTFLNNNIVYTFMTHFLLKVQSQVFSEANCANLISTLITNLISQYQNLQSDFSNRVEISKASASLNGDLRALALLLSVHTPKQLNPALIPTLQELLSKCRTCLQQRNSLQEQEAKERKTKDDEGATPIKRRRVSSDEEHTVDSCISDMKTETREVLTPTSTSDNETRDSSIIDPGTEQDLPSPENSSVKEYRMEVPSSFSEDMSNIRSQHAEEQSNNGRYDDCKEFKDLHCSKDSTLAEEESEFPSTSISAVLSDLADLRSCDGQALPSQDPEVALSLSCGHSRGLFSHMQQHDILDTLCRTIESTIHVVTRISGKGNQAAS
Method in brief: (§1)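 HEK293T lysate, 495 µg per sample in Tris/CHAPS/IGEPAL buffer with protease inhibitors, was treated in triplicate with fragment at 200 µM or vehicle for 3 h and then with Biotin-Ahx-Ub-VS at 0.5 µM final for 1 h. Labelled DUBs were NeutrAvidin-enriched, digested with LysC and trypsin, and run by diaPASEF LC-MS/MS. Spectronaut label-free quantities were global-median-normalised, and values are average log2 fragment/vehicle ratios by unpaired t-test on proteins with ≥2 unique peptides.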

USP36 = molecular target: T1, USP36 (UniProt Q9P275)
T1 sequence (whole entry): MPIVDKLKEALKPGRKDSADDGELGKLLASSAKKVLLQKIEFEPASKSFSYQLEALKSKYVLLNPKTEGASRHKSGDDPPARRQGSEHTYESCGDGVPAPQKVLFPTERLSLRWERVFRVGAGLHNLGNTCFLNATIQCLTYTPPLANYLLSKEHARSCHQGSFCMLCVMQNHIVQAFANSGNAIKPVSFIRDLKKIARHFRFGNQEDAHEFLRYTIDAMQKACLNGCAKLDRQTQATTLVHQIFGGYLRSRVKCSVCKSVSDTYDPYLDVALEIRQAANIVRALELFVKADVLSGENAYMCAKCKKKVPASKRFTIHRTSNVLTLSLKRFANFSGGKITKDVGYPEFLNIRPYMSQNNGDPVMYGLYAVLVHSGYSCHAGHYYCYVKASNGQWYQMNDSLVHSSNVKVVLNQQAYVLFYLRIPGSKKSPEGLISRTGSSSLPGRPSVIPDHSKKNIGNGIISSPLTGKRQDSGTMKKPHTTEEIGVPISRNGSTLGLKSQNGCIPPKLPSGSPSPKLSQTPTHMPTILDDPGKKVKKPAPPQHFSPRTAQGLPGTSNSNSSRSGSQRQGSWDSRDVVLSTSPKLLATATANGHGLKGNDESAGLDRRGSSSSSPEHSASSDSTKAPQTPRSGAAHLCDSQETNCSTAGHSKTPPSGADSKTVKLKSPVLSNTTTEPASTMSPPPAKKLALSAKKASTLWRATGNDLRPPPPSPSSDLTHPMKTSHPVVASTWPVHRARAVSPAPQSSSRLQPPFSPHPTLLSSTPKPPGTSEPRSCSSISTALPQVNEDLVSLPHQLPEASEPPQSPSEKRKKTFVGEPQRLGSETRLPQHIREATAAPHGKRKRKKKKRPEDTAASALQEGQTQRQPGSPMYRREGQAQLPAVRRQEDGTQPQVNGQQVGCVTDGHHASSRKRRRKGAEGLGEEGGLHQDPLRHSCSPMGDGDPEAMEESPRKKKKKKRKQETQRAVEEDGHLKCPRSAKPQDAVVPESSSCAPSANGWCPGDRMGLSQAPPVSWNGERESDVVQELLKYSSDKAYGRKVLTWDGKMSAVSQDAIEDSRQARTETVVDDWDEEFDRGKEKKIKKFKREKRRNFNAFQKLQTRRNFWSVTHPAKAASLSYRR
Method in brief: as §1

USP38 = molecular target: T2, USP38 (UniProt Q8NB14)
T2 sequence (whole entry): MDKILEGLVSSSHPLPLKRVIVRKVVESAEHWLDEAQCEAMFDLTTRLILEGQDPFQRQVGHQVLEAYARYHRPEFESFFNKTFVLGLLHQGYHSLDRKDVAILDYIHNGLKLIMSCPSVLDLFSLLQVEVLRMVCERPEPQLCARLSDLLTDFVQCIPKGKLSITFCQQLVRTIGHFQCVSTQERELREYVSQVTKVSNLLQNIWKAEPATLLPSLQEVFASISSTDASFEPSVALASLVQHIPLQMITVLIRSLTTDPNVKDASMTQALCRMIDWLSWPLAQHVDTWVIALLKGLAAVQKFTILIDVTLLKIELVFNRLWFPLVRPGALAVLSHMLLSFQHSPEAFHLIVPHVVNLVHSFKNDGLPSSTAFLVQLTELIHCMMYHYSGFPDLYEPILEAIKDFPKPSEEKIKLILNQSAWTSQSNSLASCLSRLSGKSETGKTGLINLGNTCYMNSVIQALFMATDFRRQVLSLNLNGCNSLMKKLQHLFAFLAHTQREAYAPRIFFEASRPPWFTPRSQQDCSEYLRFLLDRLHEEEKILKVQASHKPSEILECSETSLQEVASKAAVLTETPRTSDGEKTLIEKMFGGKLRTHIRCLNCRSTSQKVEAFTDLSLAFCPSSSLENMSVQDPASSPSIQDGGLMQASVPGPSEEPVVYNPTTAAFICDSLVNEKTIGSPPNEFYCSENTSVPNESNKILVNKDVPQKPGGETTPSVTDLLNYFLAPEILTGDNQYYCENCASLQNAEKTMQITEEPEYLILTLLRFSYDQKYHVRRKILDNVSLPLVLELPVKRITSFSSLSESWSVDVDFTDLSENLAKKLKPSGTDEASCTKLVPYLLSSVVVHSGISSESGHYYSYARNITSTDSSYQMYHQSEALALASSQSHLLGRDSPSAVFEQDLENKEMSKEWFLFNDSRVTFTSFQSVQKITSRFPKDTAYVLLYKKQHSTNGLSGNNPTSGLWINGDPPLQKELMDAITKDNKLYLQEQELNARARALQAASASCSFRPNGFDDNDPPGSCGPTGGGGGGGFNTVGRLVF
Method in brief: as §1

USP39 = molecular target: T3, USP39 (UniProt Q53GS9)
T3 sequence (whole entry): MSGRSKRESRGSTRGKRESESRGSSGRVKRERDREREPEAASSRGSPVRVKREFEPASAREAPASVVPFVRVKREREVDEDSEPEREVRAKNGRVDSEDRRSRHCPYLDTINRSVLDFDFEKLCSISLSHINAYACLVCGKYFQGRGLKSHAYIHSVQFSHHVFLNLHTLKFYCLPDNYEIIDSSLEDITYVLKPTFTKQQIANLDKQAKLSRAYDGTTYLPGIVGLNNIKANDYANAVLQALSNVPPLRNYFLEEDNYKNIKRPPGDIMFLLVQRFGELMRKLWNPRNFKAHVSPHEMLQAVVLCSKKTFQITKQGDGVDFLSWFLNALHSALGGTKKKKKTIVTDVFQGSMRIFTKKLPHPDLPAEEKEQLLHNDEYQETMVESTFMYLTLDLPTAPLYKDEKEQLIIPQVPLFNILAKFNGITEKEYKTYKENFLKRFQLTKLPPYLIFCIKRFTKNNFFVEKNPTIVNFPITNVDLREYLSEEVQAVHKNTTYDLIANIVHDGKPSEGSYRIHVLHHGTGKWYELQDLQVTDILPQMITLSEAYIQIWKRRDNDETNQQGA
Method in brief: as §1

USP4 = molecular target: T4, USP4 (UniProt Q13107)
T4 sequence (whole entry): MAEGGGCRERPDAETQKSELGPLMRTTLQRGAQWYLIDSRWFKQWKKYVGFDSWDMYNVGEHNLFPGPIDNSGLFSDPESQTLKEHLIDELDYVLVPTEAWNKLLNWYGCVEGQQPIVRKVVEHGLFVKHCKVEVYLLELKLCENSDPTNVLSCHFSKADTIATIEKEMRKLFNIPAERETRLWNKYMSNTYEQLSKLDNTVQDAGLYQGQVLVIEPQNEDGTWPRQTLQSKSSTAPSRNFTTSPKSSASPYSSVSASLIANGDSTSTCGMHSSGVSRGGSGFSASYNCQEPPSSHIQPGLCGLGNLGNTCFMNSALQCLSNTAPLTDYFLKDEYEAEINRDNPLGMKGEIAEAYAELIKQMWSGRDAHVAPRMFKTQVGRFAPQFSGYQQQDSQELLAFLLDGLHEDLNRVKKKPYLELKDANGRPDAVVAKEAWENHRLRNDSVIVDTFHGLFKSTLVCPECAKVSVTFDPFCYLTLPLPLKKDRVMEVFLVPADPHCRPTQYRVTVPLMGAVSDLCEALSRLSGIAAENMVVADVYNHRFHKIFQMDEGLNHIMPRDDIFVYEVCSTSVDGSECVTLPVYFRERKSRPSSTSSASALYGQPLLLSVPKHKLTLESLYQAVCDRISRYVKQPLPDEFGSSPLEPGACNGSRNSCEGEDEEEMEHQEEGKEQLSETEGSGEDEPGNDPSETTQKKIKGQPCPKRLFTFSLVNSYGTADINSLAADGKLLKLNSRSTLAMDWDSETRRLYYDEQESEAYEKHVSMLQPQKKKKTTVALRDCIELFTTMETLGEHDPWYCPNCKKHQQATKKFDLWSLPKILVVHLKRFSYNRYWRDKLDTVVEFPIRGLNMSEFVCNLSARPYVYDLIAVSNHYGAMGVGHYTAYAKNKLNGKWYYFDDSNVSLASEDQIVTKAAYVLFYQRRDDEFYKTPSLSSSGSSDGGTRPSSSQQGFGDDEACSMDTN
Method in brief: as §1

Measured: log2 ratio of Biotin-Ahx-Ub-VS probe labelling

CS(=O)(=O)c1ccc(CNC(=O)CCl)cc1
inactive: USP34 -0.0991 | USP36 -0.225 | USP38 -0.0436 | USP39 0.204 | USP4 -0.0105
